# Screening results: PubChem, National Center for Advancing Translational Sciences (NCATS)
# Hits are enriched below; roughly 8.2% of the tested compounds scored in any of these assays.
# SW480 rereplic = induces DNA re-replication in SW480 colon adenocarcinoma cells | SW480 DNA re-replication, Hoechst DNA content imaging, 48 h | Potency, µM (titrated, usually from 46.1 µM), for inactives: top-dose re-replication activation, most hits filed as activators | 1.8% of 340,000 active | AID 624297; also: % of control where 0% means no effect; nearly all actives have a fitted effect of over 55% in size
#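 SW480 cells exposed to compounds for 48 hr at 37 C, 5% CO2, then Hoechst-stained 40 min. Nuclear DNA content imaged by fluorescence scanning (405 nm excitation, 500-530 nm emission); re-replication scored as increased high-intensity nuclei.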
# MCF10A rereplic = induces DNA re-replication in MCF 10a normal breast cells; MCF 10A DNA re-replication, Hoechst nuclear intensity, 48 h; Potency, µM (doses to about 46.1 µM), for inactives: top-dose activity, positive = re-replication, hits mostly activators; 2.9% of 350,000 active; also: % of control where 0% means no effect; nearly all actives have a fitted effect of over 50% in size
# KB-3-1 cytotox = kills parental KB-3-1 adenocarcinoma cells; AID 1347075; Potency, µM (highest dose often 46.1 µM), usual class: cytotoxic; 1.4% of 400,000 active; KB-3-1 viability, CellTiter-Glo ATP luminescence, 72 h; also: % is scaled to controls: 0 for no effect and ±100 for the full control effect; nearly all actives have a fitted effect of over 60% in size
#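 72 h, 37 °C compound treatment of KB-3-1 parental cells; CellTiter-Glo added, 10 min, luminescence read. Data corrected against DMSO-only plates and normalized before curve fitting.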
# KB-V1 MDR tox = kills drug-selected multidrug resistant KB-V1 cells. KB-V1 MDR cells viability, CellTiter-Glo, 72 h. Potency, µM (top dose mostly 46.1 µM), hits mostly cytotoxic. 3.4% of 400,000 active. AID 1347076; also: % is scaled to controls: 0 for no effect and ±100 for the full control effect; nearly all actives have a fitted effect of over 60% in size
#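 KB-V1 cells (P-gp-expressing MDR subline of KB-3-1) in phenol-red-free DMEM with 10% FBS were exposed to library compounds over a concentration series for 72 h at 37 degrees C. Viability read by CellTiter-Glo luminescence; concentration-effect curves fitted after normalization.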
# ELG1 repair inh = blocks ELG1-dependent DNA repair in HEK293T cells | AID 504467 | Potency, µM (doses to about 46.1 µM), for inactives: top-dose activity change, negative = inhibition, hits mostly inhibitors | HEK293T ELG1-luciferase reporter, luminescence, 16 h; DNA damage induced by 5-fluorouridine | 2.3% of 330,000 active; also: % is scaled to controls: 0 for no effect and ±100 for the full control effect; nearly all actives have a fitted effect of over 55% in size
#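 HEK293T cells expressing luciferase-tagged ELG1 (2,000/well) received 5-Fluorouridine plus compound or DMSO for 16 hr at 37 °C. Luciferase was read by ONE-Glo luminescence after 30 min at room temperature.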
# The depositor's hits bear a star; i = inactive; ? = inconclusive; · = no result shown; [ ] = dose if it differs, or a comment. Calls follow the shape of the dose curve; as a rule, active = well fitted curve in the direction sought with a large enough effect; inconclusive = small, poorly fitted or top-dose-only effect, or another doubt; inactive = no such curve, though single readings can be large; an effect the other way counts as inactive or inconclusive. Potency is read from the fitted curve at half-maximal effect.
SMILES,SW480 rereplic,MCF10A rereplic,KB-3-1 cytotox,KB-V1 MDR tox,ELG1 repair inh
COc1cc(OC)cc(C(=O)Nc2ccccc2C(=O)NC2CC2)c1,?,?,?,6.51µM*,?
COc1ccc(-c2csc3ncnc(N4CCN(c5cccc(OC)c5)CC4)c23)cc1,-1.1%,2.9%,·,·,6.51µM*
Clc1ccc(CSc2ncn(-c3ccccc3)n2)cc1,-14.5%,5.6%,i,20.6µM*,28.2%
CCN(C(=O)C(C)N1C(=O)/C(=C/c2ccco2)SC1=S)C1CCS(=O)(=O)C1 (centres undefined),4.11µM*,24.4%,?,i,-0.3%
COc1ccc2oc3cc(C)[n+]([O-])c(-c4ccc(Br)cc4)c3c2c1,-5.8%,?,?,2.91µM*,20.6µM*
O=C(O/N=C\c1ccc(N2CCCCC2)c([N+](=O)[O-])c1)c1cccc(Cl)c1,5.4%,-2.1%,?,?,13.0%
COc1ccc2c(c1)O[C@@H](c1ccc3c(c1)OCO3)[C@H](OC(=O)Nc1cc(OC)c(OC)c(OC)c1)C2=O,16.4µM*,3.66µM*,·,·,-8.9%
COc1ccc(-c2csc3ncnc(N4CCN(S(=O)(=O)c5ccc(C)cc5)CC4)c23)cc1,-408.1%,21.9%,i,i,20.6µM*
Cc1ccsc1C(=O)N1CCCC(CO)(Cc2ccccc2)C1 (centres undefined),23.5%,-0.5%,?,i,-3.7%
CCOC(=O)C1=C(C)N(C[C@@H]2CC[C@@H](Cc3ccc4cc(OC)ccc4c3)O2)C(=O)NC1c1ccc(OC)cc1 (some centres undefined),?,4.11µM*,i,?,?
CN(c1ccccc1)S(=O)(=O)c1cccc(C(=O)Nc2ccc3c(c2)CCC3)c1,?,-21.2%,?,5.8µM*,14.6µM*
COc1ccc(N2CCN(CC(=O)c3ccc(Cl)cc3)CC2)cc1,-2.3%,18.4µM*,i,?,?
CCSc1n[nH]c2nc3c(c(=O)n12)C1(CCCCC1)Cc1ccccc1-3,-3.2%,5.17µM*,i,i,0.0%
O=C1CCCC2=C1C1(CCCC1)N=C(Nc1nc3cc(Br)ccc3o1)N2,·,·,i,i,·
S=c1[nH]nc(Cn2nnc3ccccc32)n1-c1ccccc1,2.5%,1.7%,i,i,4.9%
Cc1ccc(NC(=O)/C=C/c2ccc3c(c2)OCO3)nc1,·,?,7.31µM*,i,?
CC(C(Sc1ccccc1N)c1ccccc1)[N+](=O)[O-] (centres undefined),9.7%,?,11.6µM*,i,?
CCc1ccc(-c2nc(CSCC(=O)N3CCN(c4ncccn4)CC3)c(C)o2)cc1,-8.7%,-1.0%,i,i,14.6µM*
Cc1cccc(N(C)C(=O)Cn2cnc3nc4c(cc3c2=O)CCCC4)c1,·,·,i,i,·
COc1ccccc1CNC(=O)Cc1csc2nc(-c3ccc(Cl)cc3)cn12,·,·,i,i,·
Cc1ccc2c(C(=O)CNc3nccs3)c[nH]c2c1,·,·,i,?,·
Nc1nc(SCc2ccc(Cl)c(Cl)c2)n[nH]1,4.8%,-6.7%,i,i,?
Cc1cc(C)n(-c2nc(NCC(C)O)c3c4c(sc3n2)CCCC4)n1 (centres undefined),23.4%,1.1%,?,i,16.4µM*
Cc1ccc(C(=O)N/C(=C\c2ccc(-c3ccc(Br)cc3)o2)C(=O)NCCCN(C)C)cc1,7.31µM*,?,5.8µM*,?,-17.1%
COc1ccc(S(=O)(=O)N2CCC(C(=O)NCc3cccc(OC)c3)CC2)cc1,8.3%,14.7%,i,i,-11.0%
SMILES,SW480 rereplic,MCF10A rereplic,KB-3-1 cytotox,KB-V1 MDR tox,ELG1 repair inh
CC(C)(C)CC(C)(C)c1ccc(OCC(=O)Nc2ccc(S(=O)(=O)Nc3ncccn3)cc2)cc1,·,·,i,i,·
O=C(COc1ccccc1C(=O)Nc1ccccc1)c1ccc(Br)cc1,-8.8%,-10.9%,i,?,?
COC(=O)C[C@H]1C=C[C@@H](NC(=O)Nc2c(C)noc2C)[C@@H](CO)O1,·,·,i,i,·
C=CCCC(=O)N1C[C@H]2CON(C)[C@H]2C[C@H]1c1ccc(-n2ccnc2)cc1,·,·,i,i,·
Cc1ccc(Nc2nnc(SC/C(O)=C(\C#N)c3nc4ccccc4[nH]3)s2)c(C)c1,10.0%,?,i,i,-18.3%
c1ccc(-c2nnc3oc(-c4cccs4)nn23)cc1,·,·,?,i,·
CCNS(=O)(=O)c1ccc(S(=O)(=O)N(Cc2ccccn2)C2CCCCC2)cc1,-0.7%,-0.9%,i,?,-6.4%
CCOc1cccc(CNc2ccc(O)cc2)c1OCc1ccccc1Cl,?,?,i,i,18.4µM*
Cc1[nH]nc2c1-c1nc3ccccc3nc1C(C)(C)C2,?,?,?,18.4µM*,9.2µM*
O=C(O)c1ccc(CNC(=O)C2CCN(S(=O)(=O)c3ccc4c(c3)OCCO4)CC2)cc1,·,·,i,i,·
N#CC(=Cc1ccnc2ccccc12)c1ccccc1,·,·,i,?,·
O=C(O)c1ccccc1NC(=O)C(c1ccccc1)c1ccccc1,19.8%,2.1%,i,i,·
CCN(CC)C(=O)C1=C(C)N(CCCOC)C(=O)C(CC(=O)NCc2ccco2)C1 (centres undefined),·,·,i,?,·
CCCS(=O)(=O)N1CCC(C(=O)NCCCOC)CC1,-6.9%,-0.4%,i,i,9.2%
OC(c1ccccc1)(c1ccccc1)c1nccc2ccccc12,2.2%,9.6%,?,18.4µM*,·
Cc1ccc2nc3c(c(N)c2c1)CCN3c1ccccc1,2.7%,14.9%,i,?,10.9%
OC[C@@H]1[C@@H](c2ccc(Cl)cc2)C(c2ccc(F)cc2)=NN1c1ccccc1,4.11µM*,1.84µM*,i,i,7.9%
O=C(NC(=S)NNC(=O)c1cnccn1)c1ccc(F)cc1,17.7%,10.8%,i,i,5.17µM*
CCN(CC)S(=O)(=O)c1cccc(C(=O)N[C@H](C(=O)Nc2nc3ccccc3s2)C(C)C)c1,-1.2%,27.1%,i,i,13.4%
COc1ccc(CCNC(=O)c2cc3c(=O)n4ccccc4nc3n(CCN3CCOCC3)c2=N)cc1,23.1µM*,20.6µM*,i,i,?
O=[N+]([O-])c1ccc(N=Nc2c(Cl)cc(O)cc2Cl)cc1,?,?,18.4µM*,i,?
